High-throughput results (PubChem)
BRCA1 expr act – activators of BRCA1 expression; MCF7-BRCA1-FFLuc reporter, luminescence, 48 h; response scale: scaled: vehicle 0%, 10 µM genistein 100%; Potency, µM (titrated, usually from 46.1 µM), actives largely listed as activators; 380,000 tested, 1.1% active; AID 624202; also: nearly all actives have a fitted effect of over 80% in size
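Using MCF7 cells harboring a BRCA1 firefly luciferase reporter, plated 2 h before compound pinning, the screen measured luminescence after 48 h incubation. Responses were normalized to DMSO and 10 microM genistein, then fitted for concentration-effect.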
GoLoco inh red – inhibitors of human Gai1-RGS12 GoLoco interaction (red fluorophore); P63096; Gai1:RGS12 GoLoco peptide FP, rhodamine, 10 min; Potency, µM (highest dose often 61.6 µM), actives largely listed as inhibitors; 230,000 tested, 0.44% active; active = well fitted inhibition curve with a large enough effect, not every such curve was filed as active; inactive = no such curve, though single readings can be large or run the other way; also: nearly all actives have a fitted effect of over 30% in size
Target sequence (P63096 whole entry, looked up): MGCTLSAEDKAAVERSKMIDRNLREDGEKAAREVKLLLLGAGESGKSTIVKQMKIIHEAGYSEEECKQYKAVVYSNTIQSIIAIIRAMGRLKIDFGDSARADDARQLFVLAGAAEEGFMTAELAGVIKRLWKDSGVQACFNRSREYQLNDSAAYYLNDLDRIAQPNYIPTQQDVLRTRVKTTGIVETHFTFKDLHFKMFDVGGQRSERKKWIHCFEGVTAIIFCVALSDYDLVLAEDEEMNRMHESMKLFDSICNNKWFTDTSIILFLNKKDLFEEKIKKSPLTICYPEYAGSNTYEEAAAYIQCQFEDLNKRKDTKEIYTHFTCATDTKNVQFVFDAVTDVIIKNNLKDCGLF
Anesthetic bind – candidate novel general anesthetic via apoferritin binding; P02791; Potency, µM (highest dose often 77.5 µM), hits mostly inhibitors; AID 485281; apoferritin/1-aminoanthracene competitive binding, fluorescence; 350,000 tested, 0.074% active; also: nearly all actives have a fitted effect of over 20% in size
Target sequence (P02791 2-175 limits assumed): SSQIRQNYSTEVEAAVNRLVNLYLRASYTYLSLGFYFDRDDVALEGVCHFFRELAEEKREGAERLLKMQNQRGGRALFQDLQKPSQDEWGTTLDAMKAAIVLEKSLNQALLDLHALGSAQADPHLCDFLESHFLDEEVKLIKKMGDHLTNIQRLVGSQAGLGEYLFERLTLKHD
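In PBS, apoferritin at 10 uM is loaded with 1-AMA from a 50% saturated solution. After 10 min of compound exposure at ambient temperature, reduced 535 nm fluorescence indicates probe displacement.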
ERG-DNA inh – inhibitors of human ERG Ets domain-DNA interaction. P11308. fluorescence polarization, His-ERG Ets domain / labelled DNA. Potency, µM (top dose mostly 76.9 µM), most hits filed as inhibitors. 370,000 tested, 0.028% active. AID 624246; active = well fitted inhibition curve with a large enough effect in the polarisation, with a control signal flat; inconclusive = small, poorly fitted or top-dose-only effect, or effect the other way, or a change in a side signal; inactive = no such curve, though single readings can be large or run the other way; the % refers to the polarisation;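 also: polarization taken with two DNA probes labelled with fluorescein and Texas red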
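His-tagged ERG Ets domain (1 uM in the protein solution; 300mM KCl, 50mM Tris-HCl, 1mM EDTA, 1mM DTT, pH 7.5) received compound, then a probe mix of 5 nM fluorescein-DNA and 100nM Texas-615-DNA. Fluorescence polarization was read for both dyes.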
Of the large screens only hits and unclear results are named; the others gave an inactive call. The list is not random: actives were taken first. Their share in the collection is about 1.2%. Unless noted, calls follow the shape of the dose curve; as a rule, active = well fitted curve in the direction sought with a large enough effect; inconclusive = small, poorly fitted or top-dose-only effect, or another doubt; inactive = no such curve, though single readings can be large; an effect the other way counts as inactive or inconclusive.

CCn1c(SCC(=O)N2CCCCCC2)nc2ccccc2c1=O	none (no result: GoLoco inh red)
COc1ccc(Cc2nc3ccc(C(=O)NCC(C)(C)OC)cc3o2)cc1	BRCA1 expr act 10µM (no result: GoLoco inh red)
COC(=O)c1ccc(COC(=O)CCC(=O)c2cccs2)cc1	BRCA1 expr act 10µM, Anesthetic bind inconclusive
O=C(CC(=O)Nc1ccc(Cl)cc1Cl)Nc1ccc(Cl)cc1Cl	none (no result: GoLoco inh red)
CN[C@@H](c1ccncc1)[C@@H](NC)c1ccncc1	none (no result: BRCA1 expr act, Anesthetic bind, ERG-DNA inh)
CCn1c(C)nc2cc(C(=O)NNC(=S)Nc3ccccc3Cl)ccc21	BRCA1 expr act 3.98µM
COc1ccc(-c2nc3sc(CCNC(=O)c4ccccc4C)c(C)n3n2)cc1	none (no result: GoLoco inh red)
O=C1c2ccccc2CN1c1ccccc1	BRCA1 expr act 6.31µM (no result: GoLoco inh red)
C/C(=N\OC(=O)c1ccc(F)cc1)c1sc(-c2ccccc2)nc1C	BRCA1 expr act 2.82µM
CC(=O)Nc1ccc(Nc2c3c4c(cccc4n(C)c2=O)C(=O)c2ccccc2-3)cc1	GoLoco inh red 14µM
CC(C)(O)[C@@H]1CCC[N+]2(C)CCCC[C@H]12 (stereo not given in full)	none (no result: BRCA1 expr act, Anesthetic bind, ERG-DNA inh)
CN(c1ccc(C(=O)Nc2ccc3c(c2)OCO3)cc1)S(C)(=O)=O	BRCA1 expr act 6.3µM
COc1ccc(-c2nnc(NC(=O)c3ccco3)s2)cc1	BRCA1 expr act inconclusive (no result: GoLoco inh red)
Cc1cc(N)c2cc(OCCOc3ccc4nc(C)cc(N)c4c3)ccc2n1	none (no result: BRCA1 expr act, Anesthetic bind, ERG-DNA inh)
CC#CCN1c2ccccc2[C@]23C[C@@H](C(=O)OC)N(C(=O)c4cccs4)C2=NC(C(=O)OC)=C(C(=O)OC)[C@H]13	none (no result: BRCA1 expr act, Anesthetic bind, ERG-DNA inh)
CC(C)(O)C(=O)O	none (no result: BRCA1 expr act, Anesthetic bind, ERG-DNA inh)
CC(=O)c1cccc(NC(=O)Nc2ccc3c(c2)OCO3)c1	BRCA1 expr act 11µM (no result: GoLoco inh red)
Cc1ccc(NC(=O)Nc2ccc3c(c2)OCO3)cc1F	BRCA1 expr act 0.89µM (no result: GoLoco inh red)
O=C(NCC1CC1)c1ccc2c3n(nc2c1)-c1ccc(Cl)cc1CO3	BRCA1 expr act 2.5µM (no result: GoLoco inh red, Anesthetic bind)
CC1C2(C)OC(=N)C(C#N)(C(C)O2)C1(C#N)C#N (stereo not given)	BRCA1 expr act inconclusive, GoLoco inh red 25µM, ERG-DNA inh inconclusive
O=C(C[N+]1(CCO)CCOCC1)c1cccc2ccccc12	none (no result: GoLoco inh red, Anesthetic bind, ERG-DNA inh)
CSc1ccc(CCNC(=O)C2CCN(c3ncnc4c3nc3n4CCCCC3)CC2)cc1	none (no result: BRCA1 expr act, GoLoco inh red)
COc1cc(C2Nc3ccccc3C(=O)N2c2ccccc2)ccc1O (stereo not given)	BRCA1 expr act 7.9µM
Cn1c(SCC(=O)c2ccccc2)nnc1-c1ccncc1	none
Cc1c(C(=O)Nc2nc3ccccc3[nH]2)oc2ccccc12	GoLoco inh red 12.6µM
CCN(CC)c1ccc(/C=C/C(=O)C2C(=O)C=C(C)OC2=O)cc1 (stereo not given)	BRCA1 expr act 5.62µM
CC1(C)CC(=O)C(=Cc2cn(-c3ccccc3)nc2-c2ccccc2)C(=O)C1	none (no result: GoLoco inh red, Anesthetic bind)
COc1cc(/C=N/N2CCOCC2)ccc1OCc1ccccc1	BRCA1 expr act 7.94µM
CN1C(=O)c2cccc(NCCCN3C(=O)c4ccccc4C3=O)c2C1=O	none
O=C(CSc1ccc(Cl)cc1)Nc1ccc(N2CCN(c3ccccc3)CC2)c(F)c1	none
CC1(OC(=O)c2ccc(Cl)nc2)C(=O)C=c2cc(-c3ccsc3)ncc2=C1OC(=O)C1CCCC1 (stereo not given)	none (no result: BRCA1 expr act, Anesthetic bind, ERG-DNA inh)
COc1ccc(-c2nc(-c3ccccc3OC)no2)cc1OC	BRCA1 expr act 10µM, Anesthetic bind inconclusive
COc1cc(C)ccc1OCc1cc(C(=O)NC(C)Cn2cncn2)no1 (stereo not given)	BRCA1 expr act 5.01µM (no result: GoLoco inh red)
COC(=O)N1C2=C(c3ccccc3[C@@H]1CC(=O)Nc1ccc3ccc4cccc5ccc1c3c45)[C@@H]1C(=O)N(c3ccccc3)C(=O)[C@@H]1[C@H](C)C2	none (no result: BRCA1 expr act, Anesthetic bind, ERG-DNA inh)
O=C(C[n+]1cccc(Cl)c1)c1ccc(O)c(O)c1	none (no result: GoLoco inh red, Anesthetic bind, ERG-DNA inh)
Cc1ccc(NC(=O)Nc2ccc3c(c2)OCO3)c(OC(F)F)c1	BRCA1 expr act 2.5µM (no result: GoLoco inh red)
COc1cccc(C(=O)COc2ccc3c(C)c(Cc4ccccc4)c(=O)oc3c2)c1	none
Cn1c(SCC(=O)c2ccccc2)nnc1-c1ccccn1	BRCA1 expr act 11µM
Cn1c(SCC(=O)N2CCCC2)nnc1-c1ccc(S(=O)(=O)N2CCCC2)cc1	none
Fc1ccc(N/N=C/c2cccnc2)c(F)c1	BRCA1 expr act 5.6µM
Cc1cccc(OCC(=O)Nc2cc(C)c(O)c(-c3nc4ccccc4o3)c2)c1	none (no result: GoLoco inh red, Anesthetic bind, ERG-DNA inh)
COc1ccc(OC)c(/C=C/c2sc3ccccc3[n+]2C)c1	none (no result: GoLoco inh red, Anesthetic bind, ERG-DNA inh)
CCOC(=O)c1c(NC(=O)C2=C(C)NC(=S)NC2c2ccccc2C(F)(F)F)sc(C)c1C (stereo not given)	ERG-DNA inh 35µM
NS(=O)(=O)c1ccc(N=Nc2cc3ccccc3c(C(=O)O)c2O)cc1	none (no result: Anesthetic bind, ERG-DNA inh)
Cc1ccc(-c2nnc(NC(=O)c3ccco3)s2)cc1	BRCA1 expr act 2.2µM (no result: GoLoco inh red)
O=C(CNC(=O)c1ccccc1F)Nc1ccc2c(c1)OCO2	BRCA1 expr act 7.9µM (no result: GoLoco inh red, Anesthetic bind)
COc1cccc(NC(=O)Nc2ccc3c(c2)OCO3)c1	BRCA1 expr act 2.8µM (no result: GoLoco inh red)
O=C(CCNC(=O)c1ccc(Cl)cc1)NCCC1=CCCCC1	BRCA1 expr act 7.9µM (no result: GoLoco inh red, Anesthetic bind)
CC(C)n1cnc2cc(NCc3ccco3)ccc21	BRCA1 expr act 10µM
Cn1nc(C(=O)Nc2nc3ccccc3[nH]2)ccc1=O	BRCA1 expr act 7.94µM
CCCCCCCC1=CC2=CC(=O)C(C)(O)C(=O)C2=CN1CCCC (stereo not given)	none (no result: BRCA1 expr act, GoLoco inh red, ERG-DNA inh)
